Structures can show the parent of a compound that is named as a salt.
How the values were obtained:
Conditions in all cases: incubation time: 27 h, anaerobic, 37 °C;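 for the amine columns active = adjusted P below 0.05 in both replicates with a change the same way and a mean fold change under 0.8 or over 1.25; inactive = the rest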
[1] = system: Clostridium sporogenes DSM 1664; assay: growth (OD595) fold change vs plate DMSO controls (fold change (ratio)); higher = more growth
How it was run: (§1)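 To obtain OD, 595 nm absorbance readings were blank-subtracted, corrected for compound background using 20 µM compound solutions in water, and multiplied by a calibration factor of 5. They came from 96-well mGAM cultures grown anaerobically for 27 h at 37 °C and shaken before reading. Growth is the fold change relative to the median of plate DMSO controls. Two biological replicates were averaged, and fold changes above 1.5 were set to NA.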

Escherichia coli IAI1 [2] = assay: as above
How it was run: as §1

[3] = system: Klebsiella aerogenes DSM 30053; assay: as above
How it was run: as §1

[4] = system: Ruminococcus gnavus DSM 108212; assay: as above
How it was run: as §1

[5] = system: Klebsiella aerogenes DSM 30053; assay: fold change of Histamine concentration vs plate DMSO controls (fold change (ratio)); higher = more amine produced, active = hit call of the paper (significant change in both replicates, either direction)
How it was run: (§2)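 Anaerobic mGAM cultures of four gut bacterial strains were grown at 37 °C for 27 h in 80 µL wells, starting at OD 0.1 before 1:1 dilution. Compounds were at 20 µM final (sweeteners 50 µM). Whole cultures were extracted with cold acetonitrile/methanol containing 0.1% formic acid and centrifuged. Amines were quantified by LC–triple-quadrupole MS (dynamic MRM) against external calibration curves and drift-corrected within batch. Each value is the fold change versus plate DMSO controls, averaged over 2 biological replicates.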

[6] = system: Clostridium sporogenes DSM 1664; assay: fold change of Tryptamine concentration vs plate DMSO controls (fold change (ratio)); higher = more amine produced, active = hit call of the paper (significant change in both replicates, either direction)
How it was run: as §2

[7] = system: Ruminococcus gnavus DSM 108212; assay: as above
How it was run: as §2

Escherichia coli IAI1 [8] = assay: fold change of Putrescine concentration vs plate DMSO controls (fold change (ratio)); higher = more amine produced, active = hit call of the paper (significant change in both replicates, either direction)
How it was run: as §2

[9] = system: Klebsiella aerogenes DSM 30053; assay: as above
How it was run: as §2

Escherichia coli IAI1 [10] = assay: fold change of Cadaverine concentration vs plate DMSO controls (fold change (ratio)); higher = more amine produced, active = hit call of the paper (significant change in both replicates, either direction)
How it was run: as §2

[11] = system: Klebsiella aerogenes DSM 30053; assay: as above
How it was run: as §2

[12] = system: Ruminococcus gnavus DSM 108212; assay: fold change of 2-Phenylethylamine concentration vs plate DMSO controls (fold change (ratio)); higher = more amine produced, active = hit call of the paper (significant change in both replicates, either direction)
How it was run: as §2

Structure (SMILES)	growth [1]	growth (Escherichia coli IAI1 [2])	growth [3]	growth [4]	fold change of Histamine concentration [5]	fold change of Tryptamine concentration [6]	fold change of Tryptamine concentration [7]	fold change of Putrescine concentration (Escherichia coli IAI1 [8])	fold change of Putrescine concentration [9]	fold change of Cadaverine concentration (Escherichia coli IAI1 [10])	fold change of Cadaverine concentration [11]	fold change of 2-Phenylethylamine concentration [12]
OCCN1CCN(CC/C=C2/c3ccccc3Sc3ccc(C(F)(F)F)cc32)CC1 [Flupentixol dihydrochloride cis-(Z)] (20 µM)	1.03	0.959	0.968	0.925	1 (inactive)	1.12 (inactive)	0.921 (inactive)	1.02 (inactive)	0.933 (inactive)	0.852 (inactive)	1.02 (inactive)	1.06 (inactive)
Cc1onc(-c2c(F)cccc2Cl)c1C(=O)N[C@@H]1C(=O)N2[C@@H]1SC(C)(C)[C@@H]2C(=O)O [Flucloxacillin sodium] (20 µM)	0	1.02	0.993	0	0.99 (inactive)	0.0254 (active)	0.0375 (active)	1.01 (inactive)	1.02 (inactive)	1.07 (inactive)	1.02 (inactive)	0.0397 (active)
C#CCN[C@@H]1CCc2ccccc21 [Rasagiline] (20 µM)	0.963	0.959	0.993	0.87	1.02 (inactive)	1.03 (inactive)	1.02 (inactive)	0.965 (inactive)	0.981 (inactive)	1.02 (inactive)	0.974 (inactive)	1.03 (inactive)
N[C@@H](Cc1cc(I)c(Oc2cc(I)c(O)c(I)c2)c(I)c1)C(=O)O [(L) Thyroxine] (20 µM)	1.27	0.975	1.01	0.958	1.05 (inactive)	1.27 (inactive)	0.99 (inactive)	1.01 (inactive)	1 (inactive)	1 (inactive)	1.01 (inactive)	1.03 (inactive)
CC1CCc2c(N3CCC(O)CC3)c(F)cc3c(=O)c(C(=O)O)cn1c23 (stereo not given) [Nadifloxacin] (20 µM)	0.00717	0.0576	0.316	0.383	0.5 (active)	0.0474 (active)	0.271 (active)	0.763 (inactive)	1.16 (inactive)	0.267 (active)	0.982 (inactive)	0.362 (active)
C=C1C[C@H]2[C@@H]3C=C(C)C4=CC(=O)CC[C@]4(C)[C@H]3CC[C@]2(C)[C@@]1(OC(C)=O)C(C)=O [Melengestrol acetate] (20 µM)	1.17	1.07	1.07	1.04	1.03 (inactive)	1 (inactive)	1.03 (inactive)	1.02 (inactive)	1 (inactive)	1.02 (inactive)	0.995 (inactive)	1.05 (inactive)
c1ccc2cc3c(ccc4ccccc43)cc2c1 [Benz[a]anthracene] (20 µM)	1.13	0.981	1.02	0.97	1.07 (inactive)	1.17 (inactive)	1.12 (inactive)	1.02 (inactive)	0.901 (inactive)	0.963 (inactive)	1.17 (inactive)	1.3 (inactive)
CC(=O)Nc1ccc(C(=O)O)cc1 [Acedoben] (20 µM)	1.09	1	0.977	0.997	1.02 (inactive)	0.935 (inactive)	1.03 (inactive)	1.01 (inactive)	1 (inactive)	1.02 (inactive)	0.995 (inactive)	1 (inactive)
O=C(NCC(O)CO)c1c(I)c(C(=O)NCC(O)CO)c(I)c(N(CCO)C(=O)CO)c1I (stereo not given) [Ioversol] (20 µM)	1.09	0.998	1.01	1.11	0.997 (inactive)	1.11 (inactive)	1.11 (inactive)	0.923 (inactive)	0.975 (inactive)	0.924 (inactive)	1.02 (inactive)	1.12 (inactive)
O=C(O)c1ccccc1Nc1cccc(C(F)(F)F)c1 [Flufenamic acid] (20 µM)	1.16	0.983	1.07	0.538	0.993 (inactive)	0.918 (inactive)	0.989 (inactive)	1.03 (inactive)	1.02 (inactive)	1.03 (inactive)	1.02 (inactive)	0.981 (inactive)
CN(C(=O)CN(CCO)CC(=O)N(C)C(C)(C)Cc1ccccc1)C(C)(C)Cc1ccccc1 [Oxethazaine] (20 µM)	1.23	1.05	1	0.384	0.971 (inactive)	0.918 (inactive)	0.602 (active)	1.1 (inactive)	1 (inactive)	1.01 (inactive)	0.988 (inactive)	0.728 (active)
OC[C@@H](O)[C@@H](O)[C@@H](O)[C@@H](O)CO [Allitol] (50 µM)	0.907	1.08	1.11	0.986	0.908 (inactive)	1 (inactive)	0.953 (inactive)	1.02 (inactive)	1.03 (inactive)	0.992 (inactive)	1.02 (inactive)	0.932 (inactive)
COc1cccc2c1C(=O)c1c(O)c3c(c(O)c1C2=O)C[C@@](O)(C(C)=O)C[C@@H]3O[C@H]1C[C@H](N)[C@H](O)[C@H](C)O1 [Daunorubicin hydrochloride] (20 µM)	0.967	0.972	0.997	1.13	1.01 (inactive)	0.941 (inactive)	0.986 (inactive)	0.988 (inactive)	1.02 (inactive)	1.09 (inactive)	1.04 (inactive)	0.967 (inactive)
NS(=O)(=O)c1cc(C(=O)NN2C[C@@H]3[C@H]4CC[C@H](C4)[C@@H]3C2)ccc1Cl [Tripamide] (20 µM)	0.981	1.01	0.978	1.08	1.01 (inactive)	1.03 (inactive)	1.06 (inactive)	0.995 (inactive)	0.981 (inactive)	0.928 (inactive)	0.998 (inactive)	1.05 (inactive)
CCN(CC)CCOC(=O)C(c1ccccc1)c1ccccc1 [Adiphenine hydrochloride] (20 µM)	1.07	1.03	1.16	1	0.877 (inactive)	1.05 (inactive)	0.977 (inactive)	1 (inactive)	0.932 (inactive)	1.01 (inactive)	1.03 (inactive)	0.968 (inactive)
C[N+](C)(CCOc1ccccc1)Cc1ccccc1.O=C([O-])c1cc2ccccc2cc1O [Bephenium hydroxynaphthoate] (20 µM)	0.816	0.99	0.976	0.995	1.04 (inactive)	1.16 (inactive)	1.04 (inactive)	0.854 (inactive)	0.99 (inactive)	1.51 (active)	0.992 (inactive)	1.06 (inactive)
CC(C)Nc1ncccn1 [Isaxonine] (20 µM)	1.12	0.989	1.07	1.01	0.936 (inactive)	1.05 (inactive)	0.919 (inactive)	1 (inactive)	1.04 (inactive)	1.01 (inactive)	1.01 (inactive)	0.894 (inactive)
CC(Oc1ccccc1)C(=O)N[C@@H]1C(=O)N2[C@@H]1SC(C)(C)[C@@H]2C(=O)O (stereo not given in full) [Phenethicillin potassium salt] (20 µM)	0	1.05	0.995	0	0.936 (inactive)	0.0424 (active)	0.045 (active)	0.969 (inactive)	0.954 (inactive)	1.06 (inactive)	1.02 (inactive)	0.0417 (active)
CNCCC=C1c2ccccc2CCc2ccccc21 [Nortriptyline hydrochloride] (20 µM)	1.11	0.972	0.974	1.28	1.09 (inactive)	1.06 (inactive)	0.993 (inactive)	0.975 (inactive)	1.02 (inactive)	1.04 (inactive)	0.989 (inactive)	1.03 (inactive)
CCOC(=O)C1=C[C@]2(CC)CCCN3CCc4c(n1c1ccccc41)[C@@H]32 [Vinpocetine] (20 µM)	0.883	0.979	1.03	1.14	0.922 (inactive)	0.964 (inactive)	0.955 (inactive)	0.995 (inactive)	1.02 (inactive)	1.02 (inactive)	1.02 (inactive)	0.972 (inactive)
CCOC(=O)[C@H](CCc1ccccc1)N[C@@H](C)C(=O)N1[C@H](C(=O)O)C[C@@H]2CCC[C@@H]21 [Ramipril] (20 µM)	1.06	0.984	1.13	1.19	0.948 (inactive)	0.963 (inactive)	0.966 (inactive)	0.999 (inactive)	1.05 (inactive)	0.964 (inactive)	1.05 (inactive)	0.911 (inactive)
CNCCC(Oc1ccc(C(F)(F)F)cc1)c1ccccc1 (stereo not given) [Fluoxetine hydrochloride] (20 µM)	1.18	1.02	1.03	1.2	0.972 (inactive)	0.945 (inactive)	0.882 (inactive)	0.927 (inactive)	0.993 (inactive)	1.19 (inactive)	0.995 (inactive)	0.907 (inactive)
CC(/C=C1\SC(=S)N(CC(=O)O)C1=O)=C\c1ccccc1 [Epalrestat] (20 µM)	1.15	0.964	1.05	0.896	1.05 (inactive)	1.01 (inactive)	1.16 (inactive)	1.14 (inactive)	0.992 (inactive)	0.932 (inactive)	1.12 (inactive)	1.44 (inactive)
Cc1ccc2c([nH]c(=O)c3c(=O)cc(C(=O)OCCC(C)C)oc32)c1C [Repirinast] (20 µM)	1.15	1.03	0.997	1.08	1.03 (inactive)	1.08 (inactive)	0.977 (inactive)	1.01 (inactive)	1 (inactive)	1.03 (inactive)	0.998 (inactive)	0.964 (inactive)
OC[C@H]1O[C@@H](O[C@H]2[C@H](O)[C@@H](O)[C@H](O)O[C@@H]2CO)[C@H](O)[C@@H](O)[C@H]1O [Lactose] (50 µM)	0.993	1.02	1.05	1.07	1.01 (inactive)	0.96 (inactive)	0.989 (inactive)	1.03 (inactive)	1.01 (inactive)	0.984 (inactive)	1.02 (inactive)	0.976 (inactive)

Reference: the supplement of paper PMC12494721
